Assay results reported in article PMC5540273 (PLoS ONE, 2017).

Key:
Conditions in all cases: concentration: 1 μM,replicates: in singlicate; n = 1
CDC2L2 = tested on: CDC2L2
CDC2L5 = tested on: T1, CDC2L5
T1 construct: gene CDK13

CDK11 = tested on: T2, CDK11
T2 construct: gene CDK19

CDK2 = tested on: CDK2
CDK3 = tested on: CDK3
CDK4-cyclinD1 = tested on: CDK4-cyclinD1
CDK4-cyclinD3 = tested on: CDK4-cyclinD3
CDK4 = tested on: CDK4
CDK5 = tested on: CDK5
CDK7 = tested on: CDK7
CDK8 = tested on: CDK8
CDK9 = tested on: CDK9
CDKL1 = tested on: CDKL1
CDKL2 = tested on: CDKL2
CDKL3 = tested on: CDKL3
CDKL5 = tested on: CDKL5
CHEK1 = tested on: CHEK1
CHEK2 = tested on: CHEK2
CIT = tested on: CIT
CLK1 = tested on: CLK1
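Also: KINOMEscan kinase panel screen.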

Row | SMILES | %Inh (CDC2L2) [%] | %Inh (CDC2L5) [%] | %Inh (CDK11) [%] | %Inh (CDK2) [%] | %Inh (CDK3) [%] | %Inh (CDK4-cyclinD1) [%] | %Inh (CDK4-cyclinD3) [%] | %Inh (CDK4) [%] | %Inh (CDK5) [%] | %Inh (CDK7) [%] | %Inh (CDK8) [%] | %Inh (CDK9) [%] | %Inh (CDKL1) [%] | %Inh (CDKL2) [%] | %Inh (CDKL3) [%] | %Inh (CDKL5) [%] | %Inh (CHEK1) [%] | %Inh (CHEK2) [%] | %Inh (CIT) [%] | %Inh (CLK1) [%]
1 | Cc1cc(C(=O)Nc2ccc(Oc3ccc4nc(NC(=O)C5CC5)cn4n3)cc2)nn1-c1ccccc1 | 6 | 0 | 3 | 0 | 39 | 13 | 0 | 4 | 0 | 0 | 41 | 21 | 55 | 94 | 23 | 0 | 0 | 0 | 29 | 5
2 | O=C(NCCCN1CCOC1=O)c1cnc(NCc2cc(Cl)ccc2Cl)nc1NC1CCCC1 | 0 | 0 | 29 | 0 | 14 | 4 | 0 | 12 | 10 | 14 | 17 | 5 | 25 | 13 | 29 | 0 | 9 | 8 | 25 | 0
3 | NC(=O)c1cc(-c2ccccc2)cc2c(C3CCNCC3)c[nH]c12 [GSK301362] | 17 | 0 | 6 | 0 | 16 | 0 | 3 | 13 | 0 | 0 | 0 | 0 | 1 | 30 | 0 | 0 | 20 | 0 | 42 | 36
4 | Cc1n[nH]c2ccc(-c3cc(OC[C@@H](N)Cc4ccccc4)cnc3-c3ccoc3)cc12.O=C(O)C(F)(F)F.O=C(O)C(F)(F)F [GSK507358] | 0 | 0 | 6 | 0 | 0 | 0 | 0 | 10 | 0 | 0 | 26 | 0 | 6 | 57 | 0 | 0 | 0 | 0 | 100 | 38
5 | CCN(CC)CCOc1ccc(Nc2ncc3cc(-c4c(Cl)cccc4Cl)c(=O)n(C)c3n2)cc1 [SB-601273] | 43 | 41 | 90.1 | 7 | 9 | 80 | 48 | 89 | 0 | 34 | 99 | 20 | 12 | 100 | 6 | 0 | 52 | 68 | 74 | 0
6 | CNC(=O)c1ccccc1Sc1ccc2c(/C=C/c3ccccn3)n[nH]c2c1 | 0 | 0 | 0 | 1 | 63 | 0 | 0 | 0 | 3 | 25 | 30 | 0 | 8 | 28 | 0 | 0 |  |  | 0 | 0
7 | Cl.Cl.NC[C@H](Cc1ccc(C(F)(F)F)cc1)NC(=O)c1cc(Br)c(-c2ccnc3[nH]ccc23)s1 [GSK1487252] | 0 | 0 | 14 | 3 | 0 | 14 | 2 | 0 | 0 | 0 | 17 | 0 | 6 | 0 | 0 | 0 | 14 | 18 | 72 | 62
8 | CN(C)CCOc1ccc(-c2cc(-c3c[nH]nc3-c3ccccn3)ccn2)cc1 [GW835314] | 9 | 0 | 13 | 1 | 16 | 0 | 17 | 45 | 0 | 16 | 2 | 0 | 25 | 0 | 12 | 1 | 0 | 4 | 45 | 70
9 | O=C(NCCNc1ccnc(NCc2ccc(F)cc2)n1)c1cc2ccccc2s1 [GSK1379944] | 0 | 0 | 0 | 68 | 83 | 84 | 11 | 1 | 0 | 0 | 13 | 0 | 12 | 25 | 0 | 0 | 100 | 0 | 26 | 22
10 | Cc1ccc2c(-c3ccncc3)c(-c3ccc(F)cc3)nn2c1.Cl [GW461484] | 10 | 0 | 0 | 0 | 0 | 0 | 0 | 28 | 0 | 45 | 41 | 0 | 15 | 12 | 0 | 0 | 40 | 3 | 98.7 | 10
11 | CC(C)Nc1cc(-c2ccc3c(N)n[nH]c3c2)nc(N)n1 [GSK2221681] | 0 | 0 | 0 | 21 | 0 | 0 | 0 | 0 | 0 | 0 | 0 | 0 | 0 | 0 | 0 | 0 | 0 | 81 | 1 | 74
12 | C[C@@H]1CCN(C(=O)CC#N)C[C@@H]1N(C)c1ncnc2[nH]ccc12 | 0 | 0 | 18 | 0 | 14 | 0 | 6 | 0 | 0 | 2 | 1 | 0 | 3 | 0 | 15 | 0 | 0 | 2 | 0 | 9
13 | C[C@H]1Oc2cc(cnc2N)-c2c(nn(C)c2C#N)CN(C)C(=O)c2ccc(F)cc21 | 18 | 0 | 12 | 21 | 6 | 0 | 0 | 0 | 11 | 0 | 0 | 1 | 34 | 0 | 5 | 0 | 16 | 24 | 0 | 17
